Laboratory results as given in PubChem BioAssay AID540256 (National Center for Advancing Translational Sciences (NCATS), 2011).
Out of some 300,000 compounds screened, about 3,700 (1.2%) were called active. Where a call stands in place of a potency, no number is given. Another 20% or so got no clear call; they are omitted. Calls follow the shape of the full dose curve; tested in HEK293 cells. For the sample, actives were picked, then their nearest neighbours and some compounds at random.

Experiment: qHTS for Inhibitors of binding or entry into cells for Lassa Virus; also: nearly all actives have a fitted effect of over 50% in size
Conditions: Lassa virus pseudotype entry inhibition, cell reporter; series mostly up to 37.9 µM
Potency is read from the fitted curve at half-maximal effect.

SMILES	Potency
CCc1nn(CCCC(=O)Nc2ccc(C)c(C)c2)c(=O)c2cc3occc3n12	inactive
O=C(O)CN1CCN(C(c2ccccc2)c2ccccc2)CC1	inactive
CC(C)OC(=O)c1ccc(NCc2cc(O)ccc2O)cc1Cl	10 µM (active)
CC1(C)N=C(N)NC(Nc2ccc(Cl)cc2)=N1	inactive
O=C(CSc1ncnc2sccc12)N1CCN(C(=O)c2cccs2)CC1	inactive
CCN(CC)CCN(C(=O)c1ccc(S(=O)(=O)N2CCOCC2)cc1)c1nc2cc3c(cc2s1)OCCO3	inactive
CCOc1ccc2oc(C(=O)N(CC)CC(=O)Nc3ccc(NC(C)=O)cc3)c(C)c2c1	inactive
Cc1cc(C)nc(N/N=C/c2c(CO)cnc(C)c2O)n1	inactive
CC(C(=O)NC1CCCC1)N1CCN(S(=O)(=O)c2ccccc2Cl)CC1 (centres undefined)	inactive
O=C(N/N=C/c1ccc(OC(=O)c2ccccc2Cl)cc1)c1ccc(O)cc1	inactive
O=S(=O)(Nc1ccc2ccccc2c1)N1CCCCC1	inactive
C=CCn1c(C)cc(C2=NNC(=NCC)SC2)c1C	1.64 µM (active)
COc1cccc(-c2n[nH]c3c2C(c2cccc(O)c2)N(C)C3=O)c1 (centres undefined)	inactive
O=[N+]([O-])c1ccc(C=NN=Cc2ccc([N+](=O)[O-])cc2)cc1	inactive
COC(=O)c1cc2nc(-c3ccccc3)cc(C(F)(F)F)n2n1	inactive
O=C(Nc1c(Br)cc2c(c1Br)Cc1cc([N+](=O)[O-])ccc1-2)C(Cl)Cl	inactive
Cc1ccc(C(CC(=O)O)NC(=O)c2ccc(S(=O)(=O)N3CCCC3)cc2)cc1 (centres undefined)	inactive
O=[N+]([O-])c1cc(S(=O)(=O)Nc2cccc(Cl)c2)ccc1N=Nc1c(O)[nH]c2ccccc12	11.2 µM (active)
COc1cccc(/C=N/NC(=O)c2[nH]nc3c2CCc2ccccc2-3)c1O	12.6 µM (active)
COc1ccc(C(=O)COC(=O)c2c(C)noc2C)cc1Cl	inactive
Fc1ccccc1OCCCCn1cncn1	inactive
COc1ccc(NS(=O)(=O)c2ccc(N3CCOCC3)c(NC(=O)/C=C/C(=O)O)c2)cc1	inactive
CCOC(=O)C(C)Sc1nc2ccccc2c(=O)n1CC1CCCCC1 (centres undefined)	inactive

SMILES	Potency
c1ccc2c(c1)OCC(CNc1ncnc3nc[nH]c13)O2 (centres undefined)	inactive
O=C(NCCS(=O)(=O)N1CCN(c2ccc(F)cc2)CC1)c1ccc2c(c1)OCO2	inactive
COc1ccc(-c2nc(-c3ccccc3)no2)c(OC)c1	1.64 µM (active)
Cc1cc(C(=O)CCl)c(C)n1CC1COc2ccccc2O1 (centres undefined)	inactive
CCOc1ccc(NC(=O)COC(=O)C2CCC(=O)N2)c([N+](=O)[O-])c1 (centres undefined)	inactive
O=C(NN=CC=Cc1ccccc1)C(O)C(O)C(=O)NN=CC=Cc1ccccc1 (centres undefined)	inactive
CCOC(=O)C1CCN(C(=O)CN2C(=O)NC(C)(c3ccc4cc(OC)ccc4c3)C2=O)CC1 (centres undefined)	inactive
COc1ccc(COC(=O)N/N=C(\C)CC(=O)Nc2ccc(Cl)cc2)cc1	0.141 µM (active)
CCOc1ccc(-n2c(SCC(=O)Nc3cc(C(=O)O)ccc3Cl)nc3ccccc3c2=O)cc1	inactive
Cc1cccc(NC(=S)NCc2ccc3[nH]c4c(c3c2)CCCC4)c1	20.6 µM (active)
Cn1c2ccccc2c2c(C(=O)N3CCN(c4ccc(F)cc4)CC3)cn(C3CCCC3)c(=O)c21	10 µM (active)
Cc1cccc(NC(=O)c2cccc(S(=O)(=O)N3CCCC3)c2)n1	inactive
O=C(CN1C(=O)c2ccccc2S1(=O)=O)NC1CCCCC1	inactive
CCN(CC)c1ccc(/C=N/Nc2nc(C)cc(=O)[nH]2)cc1	inactive
COc1ccc(/C=C(/NC(=O)c2ccco2)C(=O)Nc2ccc(C(C)=O)cc2)cc1	inactive
COc1cc(/C=C/C2=CC(C)(C)NC(=S)N2)cc(OC)c1OC	inactive
N/C(=N\OC(=O)Nc1ccc(Cl)c(Cl)c1)c1ncc(C(F)(F)F)cc1Cl	inactive
Cc1ccc(-c2nnc(-c3ccc(NC(=O)c4cccs4)cc3)o2)cc1	7.3 µM (active)
Cc1cccc(N2CCN(C(=O)Cn3ncc4c5ccccc5n(C)c4c3=O)CC2C)c1 (centres undefined)	inactive
CCOC(=O)c1c(NC(=O)C2(C)Cc3ccccc3C(=O)O2)sc2c1CCCC2 (centres undefined)	inactive
CCOc1ccc(NC(=O)CSc2nncn2C)cc1	inactive
OC(COc1ccc2ccccc2c1)Cn1cncn1 (centres undefined)	inactive
COc1cc2c(cc1OC)CN(C(C)C(=O)Nc1cccc(S(=O)(=O)N3CCOCC3)c1)CC2 (centres undefined)	inactive

SMILES	Potency
CC(=NNC(=O)c1ccncc1)c1ccc(Cl)c(Cl)c1	inactive
CN(C)S(=O)(=O)c1ccc(N2CCCC2)c(C(=O)Nc2ccc(Br)cc2F)c1	inactive
Cc1c(C(=O)N2CCCc3ccccc32)oc2ccccc12	inactive
Cc1cc2c(cc3c(SCc4nc(-c5ccccc5)oc4C)nnc(C)n32)o1	inactive
Cc1ccccc1NC(=O)Cn1cc(C(=O)C2CC2)c2ccccc21	inactive
Cc1cc(S(=O)(=O)N2CCOCC2)ccc1OCC(=O)N1CCOCC1	inactive
O=C(Nc1nc2ccc([N+](=O)[O-])cc2s1)c1ccncc1	inactive
CC1CN/C(=C\C(=O)c2ccc(Br)cc2)C(=O)N1 (centres undefined)	8.2 µM (active)
O=C(CCCN1C(=O)/C(=C\c2ccccc2)SC1=S)Nc1ccccc1O	inactive
Cc1cc(C)c2nc(-c3ccco3)cc(C(=O)O)c2c1	inactive
COC(=O)c1sccc1NC(=O)CC1C(=O)NCCN1C(=O)Nc1ccc(F)cc1F (centres undefined)	inactive
OC(COc1ccccc1)Cn1cc(Br)cn1 (centres undefined)	inactive
CCc1cccc(NC(=O)CCC(=O)O)c1	inactive
Cc1cc([N+](=O)[O-])ccc1NS(=O)(=O)c1ccccc1	inactive
COc1cc(C2C(C(=O)c3cccs3)=C(O)C(=O)N2CCN2CCOCC2)ccc1OCCC(C)C (centres undefined)	inactive
COc1ccc(C(=O)OCc2cc(=O)n3ccsc3n2)cc1F	inactive
N=C1c2ccccc2-c2ccccc21	inactive
CC(C)OCCCNC(=O)CN1C(=O)/C(=C/c2ccccc2F)Oc2ccccc21	inactive
CCCCCOC(=O)NCCOC(=O)Nc1ccc(C(=O)OCC)cc1	1.03 µM (active)
O=C(O)c1ccc(NN=CC2=C(N3CCOCC3)/C(=C/c3ccccc3)CC2)cc1	inactive
O=C(OC12CC3CC(CC(C3)C1)C2)c1ccc(NCc2cc(O)ccc2O)cc1	10 µM (active)
CN(C)c1ccc(NC(=S)N(CCc2ccccc2)C2CC(=O)N(c3c(Cl)cccc3Cl)C2=O)cc1 (centres undefined)	3.55 µM (active)
CC(=O)NC1(c2ccc(F)cc2)CCN(C(=O)c2c(F)cccc2F)CC1	inactive
